{"source": "PubChem BioAssay AID720504", "about": "(National Center for Advancing Translational Sciences (NCATS), 2013)", "note": "Among all 360,000 compounds or so, about 10,000 (2.8%) were called active. Inconclusive results (about 4%) are left out. What follows is part of a selection rich in actives, with near analogues and random picks from the rest. Unmarked numbers belong to inactive results. The call rests on the fitted dose curve; in most records, active means well fitted inhibition curve with a large enough effect; inconclusive means small, poorly fitted or top-dose-only effect; inactive means flat fitted curve, though single readings scatter. On the % scale 0 is the no-effect control and ±100 the full control effect; potency means the concentration at half of the fitted maximal effect.", "data": [{"target": "Serine/threonine-protein kinase PLK1 (Homo sapiens) (UniProt P53350)", "sequence (P53350 whole entry, looked up, the tested form may be a part)": "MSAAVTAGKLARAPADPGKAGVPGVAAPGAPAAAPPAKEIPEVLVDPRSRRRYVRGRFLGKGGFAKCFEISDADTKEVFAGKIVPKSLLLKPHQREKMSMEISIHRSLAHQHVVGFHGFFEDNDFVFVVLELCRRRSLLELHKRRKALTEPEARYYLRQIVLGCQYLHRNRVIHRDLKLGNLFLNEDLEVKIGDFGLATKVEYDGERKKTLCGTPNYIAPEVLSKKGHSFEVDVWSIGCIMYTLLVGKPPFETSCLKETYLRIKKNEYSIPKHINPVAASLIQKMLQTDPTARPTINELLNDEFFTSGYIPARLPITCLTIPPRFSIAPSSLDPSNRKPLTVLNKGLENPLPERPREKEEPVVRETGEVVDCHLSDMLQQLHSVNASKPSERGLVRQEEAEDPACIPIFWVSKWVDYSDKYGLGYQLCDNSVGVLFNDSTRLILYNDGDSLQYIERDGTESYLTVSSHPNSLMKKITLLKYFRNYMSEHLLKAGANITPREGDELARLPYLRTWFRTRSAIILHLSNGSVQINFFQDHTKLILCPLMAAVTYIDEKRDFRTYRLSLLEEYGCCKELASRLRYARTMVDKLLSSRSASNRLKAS", "experiment": "qHTS for Inhibitors of PLK1-PDB (polo-like kinase 1 - polo-box domain): Primary Screen; further: nearly all actives have a fitted effect of over 65% in size; on max response, negative = inhibition: series mostly up to about 57 µM", "conditions": "Plk1 PBD binding of FITC phosphopeptide, fluorescence polarization", "units": {"max response, negative = inhibition": "%"}, "values": [{"smiles": "COc1ccc(OC)c(S(=O)(=O)n2c([N+](=O)[O-])cnc2C)c1", "max response, negative = inhibition": -9.42}, {"smiles": "Cc1ccc(N2CCN(C(=O)c3cccs3)CC2)c(C)c1", "max response, negative = inhibition": -4.91}, {"smiles": "c1ccc(CSc2nnc(-c3ccco3)c(-c3ccco3)n2)cc1", "Potency": "11.2 µM (active)"}, {"smiles": "O=C(COc1ccc(S(=O)(=O)Nc2cccc(C(F)(F)F)c2)cc1)N1CCOCC1", "max response, negative = inhibition": -3.59}, {"smiles": "Cc1ccc(Cc2c(-c3ccco3)nc3ccc(Cl)cn23)cc1", "Potency": "21.2 µM (active)"}, {"smiles": "CCCC(NS(=O)(=O)c1ccc(OC)cc1)C(=O)O", "note": "(stereo not given)", "max response, negative = inhibition": -2.19}, {"smiles": "COc1ccc(CNC(=O)C(C)n2nc(C)c3c(C)n(-c4ccccc4)nc3c2=O)c(OC)c1", "note": "(stereo not given)", "Potency": "26.7 µM (active)"}, {"smiles": "CN(Cc1ccccc1)C(=O)CCNC(=O)Cn1cnc2ccccc2c1=O", "max response, negative = inhibition": -6.79}, {"smiles": "CC(C)c1cc(Cn2c3ccccc3c(=O)n2C(C)Cn2cc(C3CC3)nn2)on1", "note": "(stereo not given)", "max response, negative = inhibition": -4.91}, {"smiles": "CCCSc1nc2c(c(=O)n(C)c(=O)n2C)n1Cc1ccc(C)cc1", "max response, negative = inhibition": -10.2}, {"smiles": "O=C(Nc1ccncc1)Nc1ccc(F)cc1", "max response, negative = inhibition": 2.49}, {"smiles": "Cc1cccc(S(=O)(=O)N(C)C[C@@H]2OCc3cnnn3CCCC(=O)N([C@H](C)CO)C[C@@H]2C)c1", "max response, negative = inhibition": -8.68}, {"smiles": "COc1cc(OC)c(C(=S)N2CCCC2)cc1OC", "Potency": "11.9 µM (active)"}, {"smiles": "CCC(C)CN1C(=O)CSCC1(C)C(=O)NCc1ccccc1", "note": "(stereo not given)", "max response, negative = inhibition": -12.2}, {"smiles": "FC(F)(F)c1ccccc1Cc1c(-c2ccccc2)nc2c3ccccc3ccn12", "max response, negative = inhibition": 5.06}, {"smiles": "CCOC(=O)c1cnc(SCC(=O)Nc2ccccc2C(=O)OC)nc1N", "max response, negative = inhibition": 0.561}, {"smiles": "Cc1ccccc1-c1csc(C(O)c2cccc(Cl)c2)n1", "note": "(stereo not given)", "max response, negative = inhibition": -10.6}, {"smiles": "CCCCN1CC(N2CCN(Cc3cccc(C)c3)CC2)CS1(=O)=O", "note": "(stereo not given)", "max response, negative = inhibition": -2.99}, {"smiles": "Cc1[nH][nH]c(=O)c1C(c1ccc(-c2ccc(Cl)cc2)o1)c1c(C)[nH][nH]c1=O", "Potency": "26.7 µM (active)"}, {"smiles": "CC1(C(=O)NS(=O)(=O)c2cccc(F)c2)CCN1C(=O)c1cccc2ccccc12", "note": "(stereo not given)", "max response, negative = inhibition": -0.565}, {"smiles": "COc1cc(C(O)c2nc(-c3cccc(C(=O)O)c3)cs2)ccc1F", "note": "(stereo not given)", "max response, negative = inhibition": 2.95}, {"smiles": "O=C(c1cccs1)N1CCN(Cc2ccc3c(c2)OCO3)CC1", "max response, negative = inhibition": -0.579}, {"smiles": "CC1(C)OC(=O)C2=C(C[C@@H](C3CCCC3)O[C@@H]2c2ccc(Cl)cc2)O1", "max response, negative = inhibition": 2.05}, {"smiles": "Cc1cccc(NC(=S)N2CCC(c3nc4ccccc4s3)CC2)c1", "max response, negative = inhibition": -1.09}, {"smiles": "Cn1c(=O)c(C(=O)Nc2ncccn2)c(O)c2ccccc21", "Potency": "8.44 µM (active)"}, {"smiles": "Cc1no[n+]([O-])c1COc1ccccc1/C=C1\\NC(=S)NC1=O", "max response, negative = inhibition": -11.5}, {"smiles": "CCCOc1ccc(F)cc1-c1cc(C(=O)Nc2ccc(F)cc2)[nH]n1", "max response, negative = inhibition": 6.37}, {"smiles": "CC1(C(=O)Nc2cccc3c2CCCC3)CCN1C(=O)CCc1ccc(Cl)cc1Cl", "note": "(stereo not given)", "max response, negative = inhibition": 0.165}, {"smiles": "CCCNC(=O)C1(C)CCN(C(=O)c2ccccc2OC(F)(F)F)C1", "note": "(stereo not given)", "max response, negative = inhibition": 1.6}, {"smiles": "Cc1cc(NC(=O)CSc2nc(C(C)C)nc3sc4c(c23)CCC(C)C4)no1", "note": "(stereo not given)", "max response, negative = inhibition": -3.46}, {"smiles": "C[C@@H]1CN([C@@H](C)CO)C(=O)CCCn2nncc2CO[C@@H]1CN(C)S(=O)(=O)c1ccc(-c2ccccc2)cc1", "max response, negative = inhibition": -14.2}, {"smiles": "Cc1cccc(N2CCN(C(=O)C3CCN(S(=O)(=O)c4cnc[nH]4)CC3)CC2)c1C", "max response, negative = inhibition": 3.15}, {"smiles": "CCc1nc2ccc(C(=O)NCCNC(C)=O)cn2c1N(CC)Cc1cccc(Br)c1", "max response, negative = inhibition": -0.869}, {"smiles": "Cc1ccc(CCNC(=O)CN2C(=O)CSc3ccc(S(=O)(=O)N4CCOCC4)cc32)cc1", "max response, negative = inhibition": -9.68}, {"smiles": "COc1cccc(NC(=O)CN(C)C(=O)c2cc(Cl)nc3ccccc23)c1", "max response, negative = inhibition": -14.4}, {"smiles": "CCn1c(Cc2cccs2)nnc1SCC(=O)c1ccc(C)cc1", "Potency": "16.8 µM (active)"}, {"smiles": "CCOC(=O)[C@]12CCCC=C1N(CCC1=CCCCC1)C(=O)[C@H](CC(=O)N1CCSCC1)C2", "max response, negative = inhibition": 1.28}, {"smiles": "CC1CCN(S(=O)(=O)c2ccc(S(=O)(=O)NCc3cccnc3)cc2)CC1", "max response, negative = inhibition": -9.09}, {"smiles": "COc1ccccc1N1CCN(c2nc(C)cc(=O)[nH]2)CC1", "max response, negative = inhibition": -12.7}, {"smiles": "CCn1c(=S)[nH]c2cc(S(=O)(=O)N3CCOCC3)ccc21", "Potency": "29.9 µM (active)"}, {"smiles": "Cc1ccc(C)c(C(O)c2ncc(-c3cccc4ccccc34)[nH]2)c1", "note": "(stereo not given)", "max response, negative = inhibition": -3.49}, {"smiles": "O=C1NC[C@H](Cc2ccc(O)cc2)N(C[C@H]2CCCN2C[C@H](Cc2ccccc2)N2C[C@H](Cc3ccccc3)N(CCc3ccccc3)C(=O)C2=O)C1=O", "max response, negative = inhibition": -6.61}, {"smiles": "CCc1ccc(N(C(=O)c2csnn2)C(C(=O)NC2CCCCC2)c2ccncc2)cc1", "note": "(stereo not given)", "max response, negative = inhibition": -3.61}, {"smiles": "Cc1c(Br)cc(C(=O)N2CCCCCC2)c(C)c1C", "max response, negative = inhibition": -5.8}, {"smiles": "CCc1n[nH]c(=S)n1/N=C/c1c[nH]c2ccc(Br)cc12", "Potency": "33.6 µM (active)"}, {"smiles": "COc1ccc(CC(=O)NCc2nnc(SCC(=O)Nc3ncc(C)s3)n2C)cc1", "Potency": "13.4 µM (active)"}, {"smiles": "CCOC(=O)C1=CCC(c2ccc(F)cc2)N(S(=O)(=O)c2ccc(C)cc2)C1", "note": "(stereo not given)", "max response, negative = inhibition": -10.4}, {"smiles": "COc1ccc(Cn2c(=O)oc3ccccc32)cc1", "max response, negative = inhibition": -4.16}, {"smiles": "CCOC(=O)[C@]12CCCC=C1N(CCC1=CCCCC1)C(=O)[C@H](CC(=O)N1CCN(C(=O)c3ccco3)CC1)C2", "max response, negative = inhibition": -19.8}, {"smiles": "CCOC(=O)C(=O)Nc1nc(-c2ccccc2)c(CC)s1", "max response, negative = inhibition": -16.3}, {"smiles": "CN(C)c1ccc(/C=N/NC(=O)C(O)c2ccc(Br)cc2)cc1", "note": "(stereo not given)", "max response, negative = inhibition": -14.9}, {"smiles": "O=C(NC1CCCC1)C1c2ccccc2OCC(=O)N1Cc1ccccc1", "note": "(stereo not given)", "max response, negative = inhibition": -5.56}, {"smiles": "COCCOC(=O)c1sc(=S)n(CCOC)c1N", "Potency": "23.8 µM (active)"}, {"smiles": "CCc1cccc(C)c1NC(=O)COC(=O)CNC(=O)c1cccs1", "max response, negative = inhibition": -0.37}, {"smiles": "CCCCc1c(-c2ccc(Cl)cc2)ncn1CCc1ccccc1OC", "max response, negative = inhibition": 5.05}, {"smiles": "O=C(NCc1ccccc1)C(c1ccc(F)cc1)N1CCN(C(=O)C2CCCO2)CC1", "note": "(stereo not given)", "max response, negative = inhibition": 1.19}, {"smiles": "CC1(C)CC(=O)C=C(c2ccccc2CO)C1=O", "max response, negative = inhibition": -0.138}, {"smiles": "Cc1ccc(Cn2c(C)c(C(=O)NCc3ccccc3C(F)(F)F)sc2=O)cc1", "max response, negative = inhibition": -12.2}, {"smiles": "Nc1[nH]c(C(=O)c2ccccc2)c(-c2ccncc2)c1C(=O)NCc1cccc2ccccc12", "max response, negative = inhibition": -5.24}, {"smiles": "O=C(CNC(=O)N1CC(=O)Nc2ccccc21)Nc1ccc(Br)cc1F", "max response, negative = inhibition": -4.26}, {"smiles": "Nc1ccccc1SC(C[N+](=O)[O-])c1ccccc1", "note": "(stereo not given)", "Potency": "0.752 µM (active)"}, {"smiles": "OC(c1ccc(Cl)c(F)c1)c1ncc(-c2ccccc2Cl)[nH]1", "note": "(stereo not given)", "max response, negative = inhibition": 3.86}, {"smiles": "CCN1CCN(CCNC(=O)c2ccc3c(c2)NC(=O)/C(=C\\c2cccc(Cl)c2)S3)CC1", "max response, negative = inhibition": -9.11}, {"smiles": "CC(=O)N1C[C@@H](CO)[C@@H](N(C)C(=O)c2ccco2)C[C@H]1c1ccccc1", "max response, negative = inhibition": -12.5}, {"smiles": "O=C(NCCCCO)C(F)(F)C(F)(F)C(F)(F)C(=O)NCCCCO", "Potency": "18.9 µM (active)"}, {"smiles": "C/C=N/NC(=O)CCCC(=O)N/N=C/C", "Potency": "29.9 µM (active)"}, {"smiles": "Cc1ccc(NC(=O)Cn2sc3ccccc3c2=O)cc1", "Potency": "2.38 µM (active)"}, {"smiles": "COC(=O)[C@]12CCCCC=C1N(Cc1ccccc1)C(=O)[C@H](CC(=O)NCc1ccc(C)o1)C2", "max response, negative = inhibition": -1.64}, {"smiles": "CC(=O)N(C1=C(Cl)C(=O)c2ccccc2C1=O)c1ccc(C(=O)O)cc1", "Potency": "2.99 µM (active)"}, {"smiles": "CC(OC(=O)C1CC(=O)N(Cc2ccccc2)C1)C(=O)Nc1ccccc1[N+](=O)[O-]", "note": "(stereo not given)", "max response, negative = inhibition": -3.81}, {"smiles": "O=C(C1CCN(Cc2ccc(Cl)cc2)CC1)N1CCN(Cc2ccc3c(c2)OCO3)CC1", "max response, negative = inhibition": 2.77}, {"smiles": "CCOc1ccc(CCN2C(=O)C(=O)N([C@@H](Cc3ccc(O)cc3)CN3CCC[C@H]3CN3C(=O)C(=O)NC[C@@H]3CC(C)C)C[C@@H]2Cc2ccccc2)cc1", "max response, negative = inhibition": -15}, {"smiles": "CC1(C(=O)Nc2ccccc2Br)CCN1C(=O)CC1CC1", "note": "(stereo not given)", "max response, negative = inhibition": -11.1}, {"smiles": "N#CCCN1CCN(S(=O)(=O)c2ccc(S(=O)(=O)N3CCCC3)cc2)CC1", "max response, negative = inhibition": -6.31}, {"smiles": "O=C(Nc1nnc([C@H]2C[C@H](O)[C@@H](CO)O2)s1)c1cccc(Cl)c1", "max response, negative = inhibition": -11.4}, {"smiles": "O=[N+]([O-])c1cccc(C=NN=Cc2ccccc2O)c1", "max response, negative = inhibition": -3.02}, {"smiles": "CCOCCC(=O)Nc1ccc2c(c1)c(=O)n(C)n2-c1ccc2ccccc2c1", "max response, negative = inhibition": -3.07}, {"smiles": "N#Cc1nc(COc2ccc(Cl)cc2)oc1N1CCCC1", "max response, negative = inhibition": -6.72}, {"smiles": "CC(=O)N1CCN(Cc2cc(=O)oc3cc(C)ccc23)CC1", "max response, negative = inhibition": -2.03}, {"smiles": "COc1cc(/C=C2/C(=O)ON=C2C)ccc1OCc1cccc(F)c1", "Potency": "1.06 µM (active)"}, {"smiles": "COc1ccc(NC(=O)C2C3C=CC(C3)C2C(=O)NCc2ccccn2)c(OC)c1", "note": "(stereo not given)", "Potency": "26.7 µM (active)"}, {"smiles": "Cc1nc2ccc(NC(=S)N3CCC(C)CC3)cc2nc1C", "max response, negative = inhibition": 0.665}, {"smiles": "C[C@H](CO)N1C[C@H](C)[C@@H](CN(C)S(=O)(=O)c2ccc(F)cc2)OCc2cnnn2CCCC1=O", "max response, negative = inhibition": -19.3}, {"smiles": "C#CCN(C[C@H]1[C@H](OC(=O)NC2CCCC2)[C@H](OC(=O)NC2CCCC2)C[C@H]2C(=O)N(c3ccccc3)C(=O)[C@@H]12)S(=O)(=O)c1ccc(C)cc1", "max response, negative = inhibition": -0.644}, {"smiles": "CCc1ccc(/C=N/NC(=O)c2ccc(OC3CCCC3)cc2)s1", "Potency": "11.9 µM (active)"}, {"smiles": "N#Cc1ccc(/C=C2\\CCn3c2nc2cc(C(=O)O)ccc2c3=O)cc1", "max response, negative = inhibition": -8.35}, {"smiles": "CSc1nc(N(C)NC(=O)c2cccc(C)c2)c2ccccc2n1", "max response, negative = inhibition": -6.24}, {"smiles": "CCn1cc(S(=O)(=O)c2cccc(C)c2)c(=O)c2cc(F)c(N3CCN(C)CC3)cc21", "max response, negative = inhibition": -10.2}, {"smiles": "c1nc(COc2nsnc2N2CCOCC2)cs1", "max response, negative = inhibition": -14.8}, {"smiles": "Nc1nc2c(Br)ccc(Br)c2cc1C(=O)NCCc1ccccc1", "max response, negative = inhibition": -9.21}]}]}
